About 480 (23%) of roughly 2,100 compounds were called active. Another 5% or so got no clear call; they are omitted.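 Rule for the calls: active = fitted curve reaches 40% activation at or below the top valid concentration, in every replicate test; inconclusive = replicate tests disagree on the call; inactive = the rest, including activity in the opposite direction.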 The list is a sample of the results. Entries with a potency or affinity are not part of this list.

The experiment in a line: activators raising PGC1a acetylation in cells, dose response, cell-based, cherry-picked samples, set 6 (AID 720513).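 Note: cells made to overexpress flag tagged PGC1a plus GCN5 acetyltransferase by viral infection.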 The note with it: U2OS PGC1a acetylation AlphaLISA, overnight, 0 = neutral, -100 = inhibitor control; series mostly up to 19.5 µM.
For `CO[C@@H]1CN(C)C(=O)c2cc(NC(C)=O)ccc2OC[C@H](C)N(Cc2cc(F)ccc2F)C[C@H]1C`, the compound was classed as inactive.

On to `N#C/C(=C/c1ccc(OCc2ccc(C(=O)O)cc2)c(Br)c1)c1cccc(F)c1`, for which the call was inactive.

`C[C@H]1CN([C@@H](C)CO)S(=O)(=O)c2ccc(Br)cc2O[C@@H]1CN(C)S(=O)(=O)c1ccccc1F`: the outcome was inactive.

With `CCN(C[C@@H]1N[C@@H](CO)[C@H]1c1ccc(-c2ccc(F)cc2)cc1)C(=O)CN(C)C`, the call was inactive.

Consider `COc1ccccc1C#Cc1ccc([C@H]2[C@H](C#N)N(C(=O)C3CCCC3)[C@H]2CO)cc1`, for which the call was inactive.

Consider `O=S(=O)(c1ccc(Cl)cc1)c1snnc1-c1ccccc1`, for which the outcome was inactive.

In the case of `Clc1ccc(-c2csc(N3CCSCC3)n2)cc1`, the compound was called inactive.

On to `C[C@@H]1CN([C@@H](C)CO)C(=O)CCCn2cc(nn2)CO[C@H]1CN(C)S(=O)(=O)c1ccccc1`, for which the call was inactive.

Take `CCCn1c(-c2ccccc2)cc(SC)c(C#N)c1=O`: the compound was called inactive.

Take `COc1c(O)cc(O)c2c(=O)cc(-c3ccccc3)oc12`: the result was inactive.

As to `C=CCn1c(C)nnc1SCC(=O)NC1CC1`, the result was inactive.

For `CC(C)c1ccc(NC(=O)CCNS(=O)(=O)c2cccc3nonc23)cc1`, the compound was called inactive.

Regarding `Cc1cc(C)nc(SCC(=O)OCN2C(=O)c3ccccc3C2=O)n1`, the outcome was inactive.

With `CCN(c1ccccc1)S(=O)(=O)c1ccc(OC)c(NC(=O)Cc2ccc(F)cc2)c1`, the outcome was inactive.

Turning to `COc1ccccc1NS(=O)(=O)c1cccc(NC(=O)C2CC(=O)N(Cc3ccccc3)C2)c1` (configuration not stated), the compound was classed as inactive.

Turning to `CCc1ccc(Nc2nnc(SCC(=O)Nc3ccc(C(=O)O)cc3)s2)cc1`, the call was inactive.

In the case of `CCOc1ccccc1C(=O)NCCCCCC(=O)O`, the result was inactive.

In the case of `COCCNC(=O)CN1CCC(NC(=O)C(C)(C)C)CC1`, the compound was called inactive.

As for `O=C(c1cc2ccccc2o1)N1CC=C(c2ccccc2)CC1`, the call was inactive.

For the compound `CC1=Nc2ccccc2N=C(NC(=O)CN2CCN(c3ccccc3)CC2)C1c1ccccc1` (configuration not stated), the outcome was inactive.

Take `COc1cc(C2C(C#N)=C(N)Oc3c2oc(CO)cc3=O)cc(OC)c1OC` (configuration not stated): the compound was classed as inactive.

For `CC(C)N1CCc2c(sc(NC(=O)C3CCCCC3)c2C(N)=O)C1`, the result was inactive.

On to `COC(=O)[C@@]1(Cc2ccccc2CN=[N+]=[N-])N=C(c2ccc(OCCCO)cc2)O[C@H]1c1ccccc1`, for which the call was inactive.

On to `Cc1ccccc1-n1nnnc1Sc1nnnn1-c1ccccc1`, for which the outcome was inactive.

Take `Cc1ccccc1Cn1nc(C)c(NC(=O)c2cc(-c3cccs3)on2)c1C`: the outcome was inactive.

As for `NC(=O)COC(=O)/C=C/c1ccc2ccccc2n1`, the call was inactive.

Take `CCOc1ccc(N2C(=O)Cc3ccccc3C2=O)cc1`: the compound was classed as inactive.

`COc1ccc(S(=O)(=O)N2c3ccc(F)cc3CCC2C)cc1` (configuration not stated): the call was inactive.

As for `O=C(CCc1nc2ccccc2c(=O)[nH]1)OCC(=O)N1CCc2ccccc21`, the result was inactive.

Consider `CCc1ccc(N2CC(O)=C(c3nc4ccccc4c(=O)[nH]3)C2=N)cc1`, for which the compound was called inactive.

Turning to `CO[C@H]1CN(C)C(=O)c2ccc(NC(=O)c3ccno3)cc2OC[C@H](C)NC[C@H]1C`, the call was inactive.

For the compound `Cc1cccc(C)c1NC(=O)CN(C)C(=O)c1cc(S(=O)(=O)N(C)C)ccc1N1CCCC1`, the compound was classed as inactive.

As to `COc1ccccc1C(=O)Nc1ccc2c(c1)nc(CCNC(=O)c1ccco1)n2C`, the call was inactive.

Consider `CN(Cc1ccccc1)S(=O)(=O)c1ccc(S(=O)(=O)N(Cc2ccc(F)cc2)C2CCCC2)cc1`, for which the outcome was inactive.

As for `Cc1ccc2nsnc2c1S(=O)(=O)N(Cc1ccco1)Cc1cc2cccc(C)c2[nH]c1=O`, the result was inactive.

Turning to `COc1ccc(-c2csc(N(CCCN(C)C)C(=O)c3cccs3)n2)cc1`, the result was inactive.

`COc1ccc(-c2csc(N(CCCN(C)C)C(=O)c3ccc(Br)cc3)n2)cc1`: the compound was classed as inactive.

In the case of `CO[C@H]1CN(C)C(=O)c2cc(NC(C)=O)ccc2OC[C@@H](C)N(CC2CCCCC2)C[C@@H]1C`, the compound was classed as inactive.

Turning to `CC(c1n[nH]c(=S)n1Cc1ccccc1)N(C)C` (configuration not stated), the compound was called inactive.

For `O=S(=O)(c1ccc2[nH]ccc2c1)N1CCCCCC1`, the call was inactive.

Take `CCCCSCCCNC(=O)c1cn(C)c2ccc(S(=O)(=O)N3CCCC3)cc2c1=O`: the call was inactive.

With `CCNc1nc(Oc2ccc(C#N)cc2)cc(C(F)(F)F)n1`, the result was inactive.

In the case of `CCOC(=O)C1=C(C)N=C2SC(C(=O)OC)=CC(=O)N2C1c1cccc(OC)c1` (configuration not stated), the compound was called inactive.

Turning to `COc1ccccc1C(=O)Oc1cc(N)n(S(=O)(=O)c2ccc(C)cc2)n1`, the compound was called inactive.

Take `Cn1c(Cl)cnc1C1CC(=O)c2cc(Cl)ccc2O1` (configuration not stated): the result was inactive.

For `Cc1noc(C)c1NC(=O)N(C)C[C@@H]1Oc2c(NS(=O)(=O)c3cn(C)cn3)cccc2C(=O)N([C@@H](C)CO)C[C@@H]1C`, the call was inactive.

For the compound `CO[C@@H]1CN(C)C(=O)c2cc(NS(=O)(=O)c3ccc(Cl)cc3)ccc2OC[C@H](C)N(C)C[C@H]1C`, the compound was called inactive.

In the case of `CC(C)C#Cc1ccc2c(c1)O[C@@H](CN(C)C(=O)C1CC1)[C@@H](C)CN([C@@H](C)CO)S2(=O)=O`, the outcome was inactive.

`Cc1cccc(C)c1NC(=O)C(NC(=O)c1ccccn1)c1ccc([N+](=O)[O-])cc1` (configuration not stated): the call was inactive.

Take `CCCCCC(=O)N1C[C@H](n2cc(-c3ccc(F)cc3)nn2)[C@@H](O)C[C@@H]1c1ccc(C)cc1`: the call was inactive.

On to `CCOC(=O)CC1C(=O)NCCN1S(=O)(=O)c1ccc(C)cc1` (configuration not stated), for which the call was inactive.

Turning to `CCOC(=O)C1=C(CS(=O)(=O)c2ccccc2)NC(=O)NC1c1ccc(O)c(OC)c1` (configuration not stated), the result was inactive.

On to `OC[C@@H]1[C@H](c2ccc(C#CC3CCCC3)cc2)[C@H]2CN(CCC(F)(F)F)CCCCN12`, for which the compound was classed as inactive.

In the case of `CO[C@H]1CN(C)C(=O)c2cc(NC(=O)NC(C)C)ccc2OC[C@H](C)N(Cc2ccc(-c3ccccn3)cc2)C[C@@H]1C`, the outcome was inactive.

Regarding `CCCS(=O)(=O)N1CCCC(C(=O)NCCCOC(C)C)C1` (configuration not stated), the call was inactive.

As for `Cc1nnc(NC(=O)CSc2ncc(-c3ccccc3)[nH]2)s1`, the call was inactive.

On to `Cc1ccc(-c2nc(NC(=O)c3nn(C)cc3[N+](=O)[O-])sc2C)cc1`, for which the call was inactive.

Regarding `CO[C@H]1CN(C)C(=O)c2ccc(NS(=O)(=O)c3ccccc3)cc2OC[C@@H](C)N(C(=O)NC(C)C)C[C@@H]1C`, the result was inactive.

Take `O=C(c1cc(Cl)ccc1Cl)N1CCc2ccccc21`: the compound was called inactive.

In the case of `O=C(O)c1ccccc1C(=O)N1CCN(C(=O)c2ccccc2Cl)CC1`, the outcome was inactive.

For the compound `O=C(c1ccccc1Cl)N1CCNCC1`, the result was inactive.

Regarding `C[C@H](CO)N1C[C@H](C)[C@@H](CN(C)Cc2cncnc2)Oc2cc(C#CC3CC3)ccc2S1(=O)=O`, the compound was classed as inactive.

Consider `O=C(COn1nnc2ccc(Cl)cc21)NC12CC3CC(CC(C3)C1)C2`, for which the result was inactive.

Turning to `CC(C)(C)OC(=O)NCCc1nnc(SCc2ccc(Cl)cc2)o1`, the compound was classed as inactive.

`CCOc1ccccc1OCCn1nnc2ccccc21`: the compound was classed as inactive.

Regarding `OC(CN1c2ccccc2Sc2ccccc21)Cn1nnc2ccccc21` (configuration not stated), the call was inactive.

With `CN1C[C@H](C(=O)N[C@]2(C)O[C@@]3(O)[C@@H]4CCCN4C(=O)[C@H](Cc4ccccc4)N3C2=O)CC2c3cccc4[nH]cc(c34)C[C@H]21` (some centres not stated), the call was inactive.

As to `O=C(Nc1cccc(F)c1)N1C[C@@H]2N[C@H](C1)C2c1ccc(-c2ccc(F)cc2)cc1` (some centres not stated), the compound was called inactive.

Consider `C[C@H](CO)N1C[C@H](C)[C@H](CN(C)S(C)(=O)=O)Oc2ncc(-c3cc4ccccc4o3)cc2C1=O`, for which the compound was classed as inactive.

For `O=C(Nc1nc2ccccc2[nH]1)c1ccc(Cl)c(S(=O)(=O)N2CCCC2)c1`, the call was inactive.

For `CC(C)[C@H](NC(=O)NCc1cccs1)C(=O)O`, the compound was classed as inactive.

Consider `CCOc1ccnc(OCC)c1Br`, for which the compound was called inactive.

`C[C@@H]1CN([C@H](C)CO)C(=O)c2cc(NS(C)(=O)=O)ccc2O[C@@H]1CN(C)S(=O)(=O)c1ccc(Cl)cc1`: the compound was classed as inactive.

As to `CCN1CCN(Cc2ccc(NC(=O)c3ccc(C)c(NC(=O)c4c[nH]c5cc(C(F)(F)F)ccc5c4=O)c3)cc2C(F)(F)F)CC1`, the compound was called inactive.

Take `Cc1ccccc1S(=O)(=O)NCC[C@@H]1CC[C@@H](NC(=O)C2CCOCC2)[C@H](CO)O1`: the call was inactive.

`COCCSc1ccccc1C(=O)Nc1cc(C)on1`: the compound was called inactive.

As for `Cn1nnnc1SC1CC(=O)N(c2ccccc2)C1=O` (configuration not stated), the result was inactive.

Turning to `CN(C)C(=O)c1ccc(-c2ccc([C@@H]3[C@H]4CN(C(=O)CC5CC5)CC(=O)N4[C@H]3CO)cc2)cc1`, the compound was classed as inactive.

In the case of `OC(c1ccc(Cl)cc1Cl)C(Cc1cccnc1)n1cncn1` (configuration not stated), the compound was called inactive.

Turning to `OC(c1cc(-c2ccc(Cl)cc2)nc2ccccc12)C1CCCCN1` (configuration not stated), the call was inactive.

Consider `COc1ccc2c(c1)sc1nc(-c3ccccc3)cn12`, for which the call was inactive.

In the case of `COc1ccc2c3c(n(C)c2c1)[C@H](CO)NCC31CCN(Cc2cc(F)ccc2F)CC1`, the result was inactive.

In the case of `Cc1ccc(C(=O)NNC(=O)c2cccc(Br)c2)cc1`, the compound was classed as inactive.

With `Cc1ccccc1NC(=O)CC1c2ccccc2CC(C)(C)N1C` (configuration not stated), the call was inactive.

With `CCN1CCN(c2nnc(-c3ccccc3)c3ccccc23)CC1`, the outcome was inactive.

For `CN1CCN(C(=O)c2sc(=S)n(-c3ccccc3)c2N)CC1`, the call was inactive.

For `Cc1ccc(S(=O)(=O)N2CCN(C(=O)CSc3nc4ccccc4c(=O)[nH]3)CC2)c(C)c1`, the call was inactive.

On to `Cc1cc(C)c2nc(N3CCCC(C(=O)N4CCC(C(N)=O)CC4)C3)sc2c1` (configuration not stated), for which the compound was classed as inactive.

For the compound `O=C(COc1ccccc1)N1CCN=C1SCc1ccccc1`, the call was inactive.

As for `Cn1nc(-c2ccccc2F)c2cc(C(=O)N3CCN(C(=O)c4ccco4)CC3)sc21`, the compound was classed as inactive.

Consider `O=C1c2ccccc2-c2c1cccc2C(=O)N1CCN(C(=O)c2ccco2)CC1`, for which the compound was called inactive.

Take `Cc1cc(C)cc(C(=O)Nc2ccc3[nH]c(=O)[nH]c3c2)c1`: the compound was classed as inactive.

Regarding `COc1cccc(N2CCN(c3ncnc4c3[nH]c3ccc(F)cc34)CC2C)c1` (configuration not stated), the outcome was inactive.

Turning to `C=CCOc1ccccc1CNc1ccc2[nH]c(=O)[nH]c2c1`, the outcome was inactive.

In the case of `O=C(C[C@H]1C=C[C@H](NC(=O)Nc2ccc(C(F)(F)F)cc2)[C@@H](CO)O1)NCc1ccccn1`, the compound was classed as inactive.

As for `O=C(Cc1ccccc1)N1N=C(c2ccncc2)CC1(O)C(F)(F)F` (configuration not stated), the outcome was inactive.

Consider `COc1ccc(S(=O)(=O)N2CCN(C(=O)c3cccs3)CC2)cc1OC`, for which the compound was classed as inactive.

Values taken from PubChem BioAssay AID720513 (Broad Institute, 2013).
